From PubChem BioAssay (NCATS) come the findings set out here.

Several values for one entry are separate records, joined by “and”; a condition that tells them apart may be missing. Equal entries are not always repeated. Results filed as inconclusive are left out. Activity calls are given as the source filed them. Unless noted, the rule behind the calls is not given here.

The nature of experiment [1]: qHTS assay for small molecule agonists of the antioxidant response element (ARE) signaling pathway measured by Nrf2-dependant transcriptional activity (AID 720636; active = well fitted curve in the direction sought with a large enough effect in the repeat runs; an effect the other way counts as inactive or inconclusive;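 note: HepG2 cells with an ARE-driven luciferase reporter; % of control where 0% means no effect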). In short, it runs like this: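 First, ARE-luc HepG2 cells attached for 6 hr at 37 C in 1% dialyzed FBS medium. Next, compound or DMSO was added and incubated 16 hr. Finally, ONE-Glo reagent was added and luminescence measured after 30 min.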

The nature of experiment [2]: qHTS assay for small molecule antagonists of the retinoid-related orphan receptor gamma (ROR-gamma) signaling pathway - cell viability counter screen (AID 720652; active = well fitted curve in the direction sought with a large enough effect in the repeat runs; an effect the other way counts as inactive or inconclusive;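 note: CHO reporter cells with doxycycline-induced ROR-gamma expression; compound exposure lasted 16 hr before ATP read; % is set by controls: 0 for no effect and ±100 for the full control effect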). In short, it runs like this: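 Steps: seed CHO cells bearing TET-inducible ROR and ROR response element-luciferase; rest 5 hr at 37 C; add compound, then doxycycline; incubate 16 hr; add CellTiter-Glo and read luminescence as ATP-based viability.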
(Quantitative high-throughput screening tests each substance at several concentrations.)

The nature of experiment [3]: qHTS assay for small molecule agonists of the antioxidant response element (ARE) signaling pathway measured by Nrf2-dependant transcriptional activity - cell viability counter screen (AID 720653; active = well fitted curve in the direction sought with a large enough effect in the repeat runs; an effect the other way counts as inactive or inconclusive; note: % is set by controls: 0 for no effect and ±100 for the full control effect). The settings on record: ARE-bla HepG2 viability, CellTiter-Glo ATP luminescence, 16 h; max response: stronger effect = lower value. In short, it runs like this: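 ARE-bla HepG2 cells treated with compounds for 16 h at 37C; this counter screen measures viability as intracellular ATP by CellTiter-Glo luminescence after 30 min at room temperature.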

Experiment [4] is described as follows: qHTS assay for cell viability of HEK293 cells (AID 743288; active = well fitted curve in the direction sought with a large enough effect; an effect the other way counts as inactive or inconclusive; note: nearly all actives have a fitted effect of over 50% in size; note: potency is the fitted concentration of half-maximal effect; for max response: % is set by controls: 0 for no effect and ±100 for the full control effect). The settings on record: ATP luminescence (CellTiter-Glo), 18 h; max response: stronger effect = lower value. An outline of the steps: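 ATP luminescence (CellTiter-Glo) reports metabolically competent cell number after parental HEK293 cells, 2,000/well, were treated with DMSO-dissolved compounds for 18 h at 37 C; reagent incubation 30 min, room temperature.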

Experiment [5] can be described thus: qHTS assay for cell viability of the p53RE-bla HCT-116 cell line (AID 743292; active = well fitted curve in the direction sought with a large enough effect; an effect the other way counts as inactive or inconclusive; note: % is set by controls: 0 for no effect and ±100 for the full control effect; nearly all actives have a fitted effect of over 55% in size). In short, it runs like this:
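Quantitative high-throughput format: compounds in DMSO were pinned onto p53RE-bla HCT-116 cells (4,000/well) and incubated 16 h at 37 C. Total intracellular ATP, read by CellTiter-Glo luminescence, reflects viable cell number.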

Experiment [6] can be described thus: qHTS profiling of the MIPE4 collection as inhibitors of Plasmodium falciparum (3D7) proliferation (AID 743344).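 Note: scaled between DMSO vehicle wells and 0.29 µM artemisinin as full inhibition.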 The conditions noted are these: P. falciparum 3D7 in erythrocytes, SYBR Green DNA fluorescence, 72 h; at 28.5 µM (top of the series) unless noted. An outline of the steps: (§1)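 Parasite DNA was quantified by SYBR Green I fluorescence (ex 485, em 535 nm) after overnight lysis in saponin/Triton buffer at room temperature. Cultures at 0.3% parasitemia and 2.5% hematocrit were first exposed to compound for 72 h at 37 C; signals were normalised to artemisinin (0.29 uM) and vehicle wells.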

Experiment [7] can be described thus: qHTS profiling of the MIPE4 collection as inhibitors of Plasmodium falciparum (DD2) proliferation (AID 743345). The conditions noted are these: P. falciparum Dd2 in erythrocytes, SYBR Green DNA, 72 h; at 28.5 µM (top of the series) unless noted. An outline of the steps:
as §1

Experiment [8] is described as follows: qHTS profiling of the MIPE4 collection as inhibitors of Plasmodium falciparum (DD2) proliferation (Rep 2) (AID 743346). The settings on record: P. falciparum Dd2 in erythrocytes, SYBR Green DNA, 72 h; at 28.5 µM (top of the series) unless noted. An outline of the steps: as §1
A short description of experiment [9]: qHTS Assay for Identifying Gametocytocidal Compounds (AID 743244; active = well fitted curve in the direction sought with a large enough effect; an effect the other way counts as inactive or inconclusive; note: potency is the fitted concentration of half-maximal effect;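 for max response: % is set by controls: 0 for no effect and ±100 for the full control effect; actives lower the fluorescent signal which means gametocytes are killed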). The conditions noted are these: P. falciparum 3D7 stage III-V gametocytes, alamarBlue, 72 h; max response: stronger effect = lower value. An outline of the steps: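 A resazurin-based viability read-out was applied to mature P. falciparum gametocytes: 72 h compound treatment, then 24 h dye incubation, with falling fluorescence signalling gametocytocidal effect.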

Experiment [10] is described as follows: qHTS profiling of the MIPE4 collection as inhibitors of Plasmodium falciparum (HB3) proliferation (AID 743347).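 Note: plate controls were DMSO vehicle wells for no effect and artemisinin wells for full effect.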 The conditions noted are these: P. falciparum HB3 in erythrocytes, SYBR Green DNA, 72 h; at 28.5 µM (top of the series) unless noted. In short, it runs like this:
as §1

Regarding `COc1ccc2cc3[n+](cc2c1OC)CCc1cc2c(cc1-3)OCO2`, the result in [1] was inactive. For the same molecule, the Potency result in experiment [2] and in experiment [5] was “inactive” in each case. The results for the max response in experiment [3] and in experiment [4] were -27.8% (inactive) and -16% (inactive), respectively. Besides, the parasite growth, % of DMSO control in [6] came out at 5.45%. The parasite growth remaining, % of DMSO control (lower = more inhibition) in experiment [7] turned out to be 6.26%. Also, in experiment [8], the parasite growth, % of control (lower = inhibition) is 13.4%.

For the molecule `S=P(N1CC1)(N1CC1)N1CC1`, the molecule was called inactive in [1]. Also, the max response is -3.97% (inactive) in [3]; 9.1% (inactive) and 8.65% (inactive) in [9]; -14.8% (inactive) in experiment [4]. In addition, the Potency entry in experiment [5] was “inactive”. This molecule yielded a parasite growth, % of DMSO control in experiment [6] of 11.7%. In addition, the parasite growth remaining, % of DMSO control (lower = more inhibition) in experiment [7] came out at 24.7%. In addition, the parasite growth, % of control (lower = inhibition) in [8] came to 15.4%. In experiment [10], the growth, % of control stood at 3.94%.

As to `Cc1ncc([N+](=O)[O-])n1CCO`, in [1], the outcome was inactive. The Potency entry in [2] and in experiment [5] was “inactive” throughout. Also, the max response in experiment [3] is -1.04% (inactive); in experiment [9], -1.29% (inactive); in experiment [4], -4.68% (inactive). The molecule further registered a parasite growth, % of DMSO control in experiment [6] of 88.2%. Further, the parasite growth remaining, % of DMSO control (lower = more inhibition) in [7] is 101%. Further, the parasite growth, % of control (lower = inhibition) in experiment [8] turned out to be 96.3%.

Take `CC(=O)Oc1ccccc1C(=O)Nc1ncc([N+](=O)[O-])s1`: the outcome in experiment [1] was inactive. In [4], the Potency was 28.2 µM (active).

Turning to `CC(C)(C#N)c1cc(Cn2cncn2)cc(C(C)(C)C#N)c1`, the max response in experiment [9] was 7.01% (inactive). Besides, the parasite growth, % of DMSO control in experiment [6] stood at 89.6%. Also, the parasite growth remaining, % of DMSO control (lower = more inhibition) in experiment [7] was 91.9%. Further, the parasite growth, % of control (lower = inhibition) in experiment [8] amounted to 88.7%. In experiment [10], the growth, % of control amounted to 66.6%.

In the case of `NC(=O)c1cccnc1`, in experiment [9], the max response was 0.464% (inactive). In [6], the parasite growth, % of DMSO control stood at 98.2%. The parasite growth remaining, % of DMSO control (lower = more inhibition) in [7] came out at 97.3%. Besides, in experiment [8], the parasite growth, % of control (lower = inhibition) amounted to 122%. The molecule further showed a growth, % of control in experiment [10] of 105%.

For the molecule `CCCCOc1ccc(CC(=O)NO)cc1`, in experiment [9], the max response is 1.51% (inactive). Besides, the parasite growth, % of DMSO control in experiment [6] was 11.6%. Moreover, in experiment [7], the parasite growth remaining, % of DMSO control (lower = more inhibition) came out at 14.7%. For the same molecule, the parasite growth, % of control (lower = inhibition) in experiment [8] worked out at 16.4%. The molecule also yielded a growth, % of control in experiment [10] of 5.4%.

In the case of `CC(C(=O)O)c1ccc2c(c1)CC(=O)c1ccccc1S2` (stereo not drawn), the max response in experiment [9] is 43% (inactive). Besides, in experiment [6], the parasite growth, % of DMSO control was determined as 69.8%. In experiment [7], the parasite growth remaining, % of DMSO control (lower = more inhibition) came out at 92.6%. The parasite growth, % of control (lower = inhibition) in experiment [8] was 187%. Further, the growth, % of control in experiment [10] came out at 97.8%.

As for `COc1nc(N)nc2c1ncn2[C@@H]1O[C@H](CO)[C@@H](O)[C@@H]1O`, the max response in [9] is 4.43% (inactive). In experiment [6], the parasite growth, % of DMSO control is 77.9%. In experiment [7], the parasite growth remaining, % of DMSO control (lower = more inhibition) came out at 85.4%. Besides, the parasite growth, % of control (lower = inhibition) in experiment [8] amounted to 37.8%. This molecule came in with a growth, % of control in experiment [10] of 85.6%.

Consider `O[C@@H](CNC[C@H](O)[C@H]1CCc2cc(F)ccc2O1)[C@@H]1CCc2cc(F)ccc2O1`, for which, in experiment [9], the Potency is 11.2 µM (active). Also, in experiment [6], the parasite growth, % of DMSO control worked out at 6.58%. In experiment [7], the parasite growth remaining, % of DMSO control (lower = more inhibition) stood at 8.23%. For the same molecule, in [8], the parasite growth, % of control (lower = inhibition) was found to be 19.2%. This molecule displayed a growth, % of control in experiment [10] of 8.28%.

Take `NCCCC(O)(P(=O)(O)O)P(=O)(O)O`: the max response in experiment [9] was 14.9% (inactive). For the same molecule, the parasite growth, % of DMSO control in experiment [6] came to 96%. In addition, the parasite growth remaining, % of DMSO control (lower = more inhibition) in experiment [7] is 107%. The parasite growth, % of control (lower = inhibition) in [8] amounted to 114%. In experiment [10], this molecule yielded a growth, % of control of 117%.

With `Cc1oc(=O)oc1CN1CCN(c2cc3c(cc2F)c(=O)c(C(=O)O)c2n3C(C)S2)CC1` (stereo not drawn), in [9], the max response is 2.62% (inactive). This molecule had a parasite growth, % of DMSO control in experiment [6] of 24.1%. Also, the parasite growth remaining, % of DMSO control (lower = more inhibition) in [7] stood at 12.9%. For the same molecule, in [8], the parasite growth, % of control (lower = inhibition) turned out to be 9.67%. For the same molecule, the growth, % of control in experiment [10] stood at 24.3%.
